Bioassay records as filed in PubChem.
The entries come from a sample that favours hits as a whole.
VDR inh – blocks the human vitamin D receptor | P11473 | VDR-SRC2-3 peptide fluorescence polarization, 2 h | Potency, µM, hits mostly inhibitors | 400,000 compounds, 0.93% hits
Target sequence (P11473 whole entry, looked up): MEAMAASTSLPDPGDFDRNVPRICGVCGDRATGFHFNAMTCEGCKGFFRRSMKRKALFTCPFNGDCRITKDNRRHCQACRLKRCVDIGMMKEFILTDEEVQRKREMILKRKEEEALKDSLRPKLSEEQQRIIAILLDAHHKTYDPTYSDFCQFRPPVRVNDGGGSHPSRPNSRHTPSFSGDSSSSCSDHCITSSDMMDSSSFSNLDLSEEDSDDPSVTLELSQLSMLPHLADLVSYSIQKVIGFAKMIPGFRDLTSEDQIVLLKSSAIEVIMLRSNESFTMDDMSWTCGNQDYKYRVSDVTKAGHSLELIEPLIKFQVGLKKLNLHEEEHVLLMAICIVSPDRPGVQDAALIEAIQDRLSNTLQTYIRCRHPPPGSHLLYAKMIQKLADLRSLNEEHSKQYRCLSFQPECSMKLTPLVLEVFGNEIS
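Reagent solutions, kept cold and dark, are dispensed first; compounds are then pinned in at 23 nl, plates briefly spun, and incubated 2 h at ambient temperature. Inhibition of VDR–SRC2-3 peptide binding is read by fluorescence polarization.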
Glioma ERSR ind – inducers of ER stress response in human glioma cells. Potency, µM, actives largely listed as activators. 420,000 compounds, 0.02% hits. U87-MG GRP78 promoter luciferase reporter, 16 h; also: series mostly up to about 76 µM; nearly all actives have a fitted effect of over 35% in size
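Stably transfected U87-MG glioma cells carrying a GRP78-based luciferase sensor; 16 h compound incubation. Luminescence end-point read 10 min after Bright-Glo addition at room temperature.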
Sfp inh – inhibitors of Bacillus subtilis Sfp phosphopantetheinyl transferase; Q9F4F7; Biochemical Sfp PPTase activity, qHTS; Potency, µM, actives largely listed as inhibitors; 310,000 compounds, 3.5% hits; AID 1490;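 also: the enzyme is Sfp with the accession as filed and its product quenches rhodamine fluorescence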
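Sfp 15 nM + cpd, 15 min RT; start w/ rhodamine-CoA 5 uM, BHQ-2-YbbR 12.5 uM (final); 50 mM Hepes pH 7.6, 10 mM MgCl2, 0.01% NP-40, 0.01% BSA; read 525/598 nm at 0 and 30 min.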
G9a inh – G9a (human) methyltransferase inhibition; Q96KQ7; G9a H3K9 monomethylation, AlphaScreen, 2 h; 350,000 compounds, 8.8% hits; Potency, µM (top dose mostly 102 µM), actives largely listed as inhibitors; also: nearly all actives have a fitted effect of over 75% in size
Target sequence (Q96KQ7 913-1193 limits assumed): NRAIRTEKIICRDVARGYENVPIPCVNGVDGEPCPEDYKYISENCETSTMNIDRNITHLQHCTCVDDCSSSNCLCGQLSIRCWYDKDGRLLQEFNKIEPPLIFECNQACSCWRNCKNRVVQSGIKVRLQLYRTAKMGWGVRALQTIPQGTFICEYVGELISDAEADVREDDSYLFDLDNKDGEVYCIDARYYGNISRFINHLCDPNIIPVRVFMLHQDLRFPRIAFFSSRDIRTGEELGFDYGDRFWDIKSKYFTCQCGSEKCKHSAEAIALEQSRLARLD
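Readings reflect AlphaScreen signal from monomethyl-H3K9 antibody detection. HMT at 20 nM; substrate b-H3K9 500 nM; cofactor SAM 20 uM; 2 h RT reaction; compounds tested as titrations in qHTS with 15 min preincubation.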
12-LOX inh – blocks human arachidonate 12S-lipoxygenase | purified 12hLO, xylenol orange hydroperoxide absorbance | P18054 | Potency, µM (doses to about 108 µM), most hits filed as inhibitors | 580,000 compounds, 1.1% hits
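Purified human 12hLO at 150 nM in 25 mM Hepes, 0.01% Triton X-100, pH 7.0, preincubated 15 min at room temperature with compound. Reaction started with 40 uM arachidonic acid, 30 min at room temperature. Hydroperoxide measured by Fe-xylenol orange, 573/405 nm absorbance ratio.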
Numbers stand for hits; i = inactive; ? = inconclusive; nt = no result given; [ ] = dose if it differs, or a comment. Calls follow the shape of the dose curve; as a rule, active = well fitted curve in the direction sought with a large enough effect; inconclusive = small, poorly fitted or top-dose-only effect, or another doubt; inactive = no such curve, though single readings can be large; an effect the other way counts as inactive or inconclusive.

SMILES	VDR inh	Glioma ERSR ind	Sfp inh	G9a inh	12-LOX inh
Clc1cccc(-c2nn3c(-c4ccc5ccccc5n4)nnc3s2)c1	nt	nt	nt	nt	35µM
O=C(Nc1cccc(C(F)(F)F)c1)c1cc(=O)c2ccccc2o1	nt	nt	nt	nt	i
C/C(CC1CC(COCC(C)C)OC1=O)=N\Nc1nc(-c2ccccc2)cs1 (centres undefined)	?	i	?	25.1µM	?
CC/C=C\C/C=C\C/C=C\CCCCCCCCCC(=O)O	i	i	i	i	i[12.5 µM]
COc1ccc(CCC(C)Nc2cccc(F)c2)cc1 (centres undefined)	i	i	45µM	?	?
CCOC(=O)c1ccc(-n2c(CN3CCC(O)CC3)nc3ccc([N+](=O)[O-])cc3c2=O)cc1	i	i	18µM	13µM	i
Cc1ccccc1Cn1cnc2c(nnn2Cc2ccc(F)cc2)c1=O	89µM	i	i	?	i
CCc1ccc(OCC2c3cc(OC)c(OC)cc3CCN2C(=S)NCCOC)cc1 (centres undefined)	i	i	i	16µM	i
COc1cccc(-c2n[nH]c(=S)n2Cc2ccco2)c1OC	i	i	i	?	i
CCOc1ccc(-n2ccnc2SCC(=O)N2CCCc3ccccc32)cc1	i	i	i	50µM	i
O=C(Nc1ccccc1)C1=C(c2ccccc2)S(=O)(=O)CCS1(=O)=O	22.4µM	i	12.6µM	28.2µM	i
CS(=O)(=O)Nc1ccccc1C(=O)NCc1ccco1	i	i	i	13µM	i
Cc1[nH]c2ccccc2c1C(=O)C(C)Sc1nnnn1C1CCCCC1 (centres undefined)	nt	nt	nt	nt	i
Cc1ccc(NC2=C(C(=O)N3CCOCC3)S(=O)(=O)c3ccccc32)cc1F	nt	nt	nt	nt	i
Cc1ccc(-c2nc(NCC3CCCO3)sc2C)cc1 (centres undefined)	i	i	i	35.5µM	?
CCCCOc1ccc(C2=CSC3=NCCN23)cc1[N+](=O)[O-]	?	i	i	?	i
CCn1c(COc2ccc3c(c2)OCO3)nnc1SCC(=O)c1ccccc1	i	i	?	11µM	i
COc1cc(NC(=O)c2ccc(OCc3c(C)noc3C)c(OC)c2)cc(OC)c1	i	i	nt	nt	i
Cc1ccc(/C=C/C(=O)N2CCN(S(=O)(=O)/C=C/c3ccccc3)CC2)o1	i	i	7.94µM	7.08µM	?
O=C(Nc1cccs1)Nc1ccccc1Cl	i	?	44.7µM	?	?
Cc1c(C(=O)O)sc(=S)n1-c1ccccc1	i	i	i	i	?
Cc1sc2nc(CSC(C)C(=O)Nc3cc(S(C)(=O)=O)ccc3Cl)[nH]c(=O)c2c1C (centres undefined)	i	i	nt	50µM	?
CCOc1cc(C2/C(=C(\O)c3ccc(Cl)cc3)C(=O)C(=O)N2c2cc(C)on2)ccc1O (centres undefined)	nt	nt	nt	nt	15.8µM
N#Cc1ccc(CN2CCc3cc(S(=O)(=O)N4CCCCC4)ccc32)c(F)c1	nt	nt	nt	nt	i
CN(C)/C=C\C(=C/C(=O)C(F)(F)F)Nc1ccccc1Oc1ccccc1	i	i	45µM	i	i
SMILES	VDR inh	Glioma ERSR ind	Sfp inh	G9a inh	12-LOX inh
COc1ccc(-c2cc(=O)c3c(OC)c(OC)c(OC)c(OC)c3o2)cc1OC	i	i	i	?	?
COc1ccc(CNc2cc(-c3ccccc3Cl)ncn2)c(OC)c1	i	i	i	i[0.501 µM]	?
CC(C)OCCCNC(=O)Cn1ccc2c(Cl)cccc21	nt	nt	nt	nt	i
COc1ccc(CCNC(=O)Cn2nnc3ccccc3c2=O)cc1	i	i	i	70.8µM	i
COc1ccc(Nc2sc(C(=O)c3ccccc3)c(N)c2C(=O)Nc2cc(C)ccc2C)c(OC)c1	i	?	nt	i	i
S=c1[nH]nc(-c2ccccc2)n1/N=C/c1cccs1	i	i	i	0.56µM	nt
CC(C)c1nnc2ccc(N3CCC(C(=O)Nc4ccccc4N4CCCC4)CC3)nn12	nt	nt	nt	nt	i
CCOc1ccc(C(c2c(C)[nH]n(-c3ccccc3)c2=O)c2c(C)[nH]n(-c3ccccc3)c2=O)cc1OC	?	i	nt	8.9µM	50µM
Cn1nc(C2CCN(C(=O)Nc3ccc(Cl)cc3)CC2)[nH]c1=O	nt	nt	nt	nt	i
COc1ccc(CN2CC3=C(C2=O)C(c2ccccc2C)NC(=O)N3)cc1 (centres undefined)	nt	nt	nt	nt	i
O=C(OCC12CC3CC(CC(C3)C1)C2)c1cc([N+](=O)[O-])cc([N+](=O)[O-])c1	nt	nt	nt	nt	i
CN1CCN(S(=O)(=O)c2ccc(N3CCN(c4ccc(O)cc4)CC3)c([N+](=O)[O-])c2)CC1	i	i	nt	7.9µM	?
COc1ccccc1-n1c(=O)c2sccc2n(CC(=O)NC(C)CCc2ccccc2)c1=O (centres undefined)	nt	nt	nt	nt	i
CN(C)c1nc(N)c2ncc(=S)[nH]c2n1	i	i	50µM	1.8µM	?
Cc1ccccc1N=C/C=C1/C=C(c2ccccc2)OC(C)(C)O1	i	i	i	22.4µM	i
NC(=O)c1ccc(NC(=O)[C@H](Cc2ccccc2)n2cnnn2)cc1	nt	nt	nt	nt	i
Cc1nc(NC(=O)c2ccccc2)sc1Cc1ccc2c(c1)OCO2	i	i	i	i	?
COC(=O)c1cc(NC/C=C/c2ccccc2)ccc1N1CCOCC1	nt	nt	nt	nt	i
COc1ccc2nc(SCC(=O)Nc3ccccc3C(=O)Nc3ccc4c(c3)OCO4)[nH]c2c1	nt	nt	nt	nt	i
c1ccc(Nc2ncnc3ccc(-c4ccoc4)cc23)cc1	31.6µM	i	i	i[0.501 µM]	i
Cn1nnnc1SCC1=C(C(=O)O)N2C(=O)C(NC(=O)C(OC=O)c3ccccc3)C2SC1 (centres undefined)	?	i	i	i[2.33 µM]	nt
CCn1nnc2cc(C(=O)Nc3nc(-c4ccc5c(c4)CC(=O)N5)cs3)ccc21	nt	nt	nt	nt	i
Cc1ccc(C2=NC(=O)/C(=C/c3cc(O)c(O)c(Br)c3)S2)cc1	?	i	44.7µM	2.24µM	?
COc1ccc(S(=O)(=O)Nc2cccc(-c3ccc(N4CCCCC4)nn3)c2)c(OC)c1	nt	nt	nt	nt	11µM
O=S(=O)(Cc1ccccc1)N(O)c1ccccc1	40µM	i	50µM	20µM	i
SMILES	VDR inh	Glioma ERSR ind	Sfp inh	G9a inh	12-LOX inh
COc1ccc(Br)cc1CN1CCN(C(=O)c2ccco2)CC1	i	i	?	10µM	0.5µM
N=C(N)c1cccc(OCc2cccnc2)c1	nt	nt	nt	nt	7.9µM
Brc1cccc(C2Nc3cccc4cccc(c34)N2)c1	i	i	i	35µM	i
Cc1ccc(OC(C)C(=O)Nc2ccccc2C(=O)N2CCOCC2)cc1 (centres undefined)	i	i	i	i	nt
O=C(CSc1nnc(Cc2cc(=O)[nH]c(=O)[nH]2)n1-c1ccc(Cl)cc1)NC1CCCC1	i	i	i	40µM	?
CCc1ccc(C(=O)Nc2ccc3nn(-c4ccc(C)c(Cl)c4)nc3c2)cc1	i	i	nt	i	i
COCCN1CCC(CN(Cc2ccncc2)C(=O)C2CC23CCCC3)CC1 (centres undefined)	nt	nt	nt	nt	i
Fc1ccccc1-c1nc2c(s1)CCc1onc(-c3ccc(Br)cc3)c1-2	i	i	nt	nt	i
Cc1ccc2nc(NC(=O)CSCC(=O)OCC(=O)c3ccc(Br)cc3)sc2c1	?	i	i	45µM	i
CCn1cc(CNC(=O)c2cc(-c3ccc(C)c(C)c3)nc3ccccc23)cn1	nt	nt	nt	nt	i
Cc1cc(N2CCN(C)CC2)nc2ccc(NC(=S)NCCCN3CCc4ccccc4C3)cc12	i	i	i	40µM	i
Cc1cc2oc(C(=O)N3CCC(Cc4ccccc4)CC3)cc(=O)c2cc1C	nt	nt	nt	nt	i
